# Results reported in ChEMBL document CHEMBL3988442, “University of Dundee, Small-Polar-MMV Screening Library” (2021).
# Among all 69,000 compounds or so, about 1,000 (1.4%) showed an effect of 50% or more. What follows is part of a selection rich in strong results, with near analogues and random picks from the rest.
# System: Leishmania donovani
# Experiment: Leishmania intramacrophage assay
# Assay type: functional, organism-based
# Design: scale not given: in the data most compounds retested in dose-response had high values
smiles,measurement,setting,value
CC(C)CCc1nc(CNCC2CN(C)CCO2)cs1 (centres undefined),Percent Effect,30 µM,42.41%
CCN1C(=O)C2(CCOCC2)c2cc(NC(=O)c3cc(C)n[nH]3)ccc21,Percent Effect,"30.3 µM, […]",7.521%
Cc1nonc1CC(=O)N1CCC2(CCCN(C3CCOCC3)C2=O)C1 (centres undefined),Percent Effect,"30.3 µM, […]",40.04%
O=C(c1c[nH]nn1)N1CCCC1C1CCCCC1 (centres undefined),Percent Effect,"30.3 µM, […]",34.69%
Cc1cc(C)n(C2CCN(S(=O)(=O)N3CCOCC3)CC2)n1,Percent Effect,"30.3 µM, […]",-18.5%
O=C(NCC(O)c1ccccc1Cl)c1cccc(-n2cnnn2)c1 (centres undefined),Percent Effect,"30 µM, 30.03 µM",18.08%
CN(C)C(CNC(=O)c1cccc(-n2cnnn2)c1)c1ccccc1Cl (centres undefined),Percent Effect,"30 µM, 30.03 µM",-12.85%
CN(C)C(CNC(=O)c1ccc(-n2cnnn2)cc1)c1ccccc1Cl (centres undefined),Percent Effect,"30.3 µM, […]",52.55%
Cc1ncc(CNC(C)(C)CO)c2cc(C(=O)c3ccc(Br)cc3)oc12,Percent Effect,"30.3 µM, […]",44.76%
Cc1ncc(CNCCO)c2cc(C(=O)c3ccc(Br)cc3)oc12.Cl,Percent Effect,"30.3 µM, […]",52.55%
Cc1ncc(CNCC(C)O)c2cc(C(=O)c3ccc(Br)cc3)oc12.Cl (centres undefined),Percent Effect,"30.3 µM, […]",46.85%
CCn1nc(C)c2ncnc(NCCn3cccn3)c21,Percent Effect,"30.3 µM, […]",-8.829%
N#Cc1ccc(N2CCC3(CC2)COCCN3Cc2cccnc2)cc1.O=C(O)C(F)(F)F,Percent Effect,"30.3 µM, […]",-0.3912%
CNc1ncc2c(n1)CN(C1CC(C)(C)NC(C)(C)C1)C2=O,Percent Effect,"30.3 µM, […]",57.04%
CC1(C)CC(N2Cc3nc(N)ncc3C2=O)CC(C)(C)N1,Percent Effect,"30 µM, 30.03 µM",0.1811%
CNc1ncc2c(n1)CN(C1CCCC1)C2=O,Percent Effect,"30.3 µM, […]",-21.11%
CCc1nsc(NC2CC(=O)N(C3CC3)C2)n1 (centres undefined),Percent Effect,"30.3 µM, […]",25.34%
Cc1ccc(-c2[nH]c3ccccc3c2C(=O)O)c(C)c1,Percent Effect,"30.3 µM, […]",12.49%
COCCN1CCC(CNC(=O)Nc2ccc(-c3ccccc3)cc2)C1 (centres undefined),Percent Effect,"30.3 µM, […]",93.25%
COCCN1CCC(CNC(=O)Nc2ccc(SC(F)(F)F)cc2)C1 (centres undefined),Percent Effect,"30.3 µM, […]",43.78%
COCCN1CCC(CNC(=O)Nc2ccc(F)c(Cl)c2)C1 (centres undefined),Percent Effect,"30.3 µM, […]",9.001%
Cc1cccc(CN2CCC3(CC(C(=O)NCC(C)C)=NO3)C2)c1 (centres undefined),Percent Effect,"30.3 µM, […]",14.53%
CN(Cc1ccccc1)c1ccc(C(F)(F)F)cn1,Percent Effect,"30.3 µM, […]",14.63%
CN(Cc1ccc([S+](C)[O-])cc1)c1ccc(C(F)(F)F)cn1 (centres undefined),Percent Effect,"30.3 µM, […]",54.49%
CN(Cc1ccc([S+](C)[O-])cc1)c1ccc(Br)cn1 (centres undefined),Percent Effect,"30.3 µM, […]",20.24%
Cn1ccnc1CN1CCCN(C(=O)CC(C2CC2)C2CC2)CC1,Percent Effect,30 µM,10.73%
Cn1nc(C(=O)NCc2cccs2)c2c1CCS(=O)(=O)C2,Percent Effect,"30.3 µM, […]",62.35%
Cc1ncc(CNC(=O)c2nn(C)c3c2CS(=O)(=O)CC3)s1,Percent Effect,"30 µM, 30.03 µM",17.47%
Cn1nc(C(=O)NCc2ccccn2)c2c1CCS(=O)(=O)C2,Percent Effect,"30 µM, 30.03 µM",-1.622%
CN1C(=O)CCCC12CCCN(Cc1cccs1)C2.O=C(O)C(F)(F)F (centres undefined),Percent Effect,"30.3 µM, […]",13.27%
OC(COCc1ccccc1F)CN1CCC(Cn2cccn2)CC1 (centres undefined),Percent Effect,"30.3 µM, […]",8.392%
Cc1ccc(CN2C[C@@H]3CN(C(=O)c4cccn4C)C[C@@H]3C2)cc1.O=C(O)C(F)(F)F,Percent Effect,"30.3 µM, […]",-2.2%
Cc1noc(CNc2c(N3CCCC3)cccc2N2CCCC2)n1,Percent Effect,"30.3 µM, […]",45.54%
Cc1noc(C)c1CNc1c(N2CCCC2)cccc1N1CCCC1,Percent Effect,"30.3 µM, […]",97.2%
COc1ccccc1N1CCC(NCc2c(C)noc2C)C1 (centres undefined),Percent Effect,"30.3 µM, […]",7.918%
Cc1cc(CN2CCC(N(C)Cc3noc(C4CC4)n3)C2)on1 (centres undefined),Percent Effect,30 µM,11.66%
O=C(c1ccncc1)N1CCCn2c(CN3CCCCC3)nnc2C1,Percent Effect,"30 µM, 30.03 µM",-1.304%
CN1CC(c2cc(O)nc(NCc3ccccc3Cl)n2)CC1=O (centres undefined),Percent Effect,"30.3 µM, […]",7.659%
Cc1ncc(C(=O)NCCOc2ccccc2F)c(C)n1,Percent Effect,"30.3 µM, […]",48.08%
Cc1nc(C2(O)CCCNCC2)sc1CCOc1ccccc1Cl.Cl (centres undefined),Percent Effect,"30.3 µM, […]",22.61%
CCN1CCCC(O)(c2nc(C)c(CCOc3ccccc3F)s2)CC1 (centres undefined),Percent Effect,"30.3 µM, […]",7.204%
Cc1nc(C2(O)CCCNCC2)sc1CCOc1ccccc1F.Cl (centres undefined),Percent Effect,"30.3 µM, […]",57.78%
CCN1CCCC(O)(c2nc(C)c(CCOc3ccccc3Cl)s2)CC1 (centres undefined),Percent Effect,"30.3 µM, […]",29.58%
CC/N=c1/c(NC(=O)C2CC2)c(O)oc2ccccc12,Percent Effect,"30.3 µM, […]",-64.73%
CNC(=O)C(C)(C)CNC(=O)Nc1ccc(C)cn1,Percent Effect,"30.3 µM, […]",-4.041%
CN1CCC(N2CCC(C(=O)N(C)C)CC2)CC1.O=C(O)C(F)(F)F.O=C(O)C(F)(F)F,Percent Effect,"30.3 µM, […]",15.52%
Cc1cc(C(=O)NCc2ccnc(N3CCN(C)CC3)c2)no1,Percent Effect,30 µM,35.55%
COCCCn1ccnc1-c1cnc(OC)nc1,Percent Effect,"30 µM, 30.03 µM",27.45%
COc1ncc(-c2nccn2C(C)CCn2cccn2)cn1 (centres undefined),Percent Effect,"30.3 µM, […]",51.46%
COc1cc(-c2nccn2C(C)CCn2cccn2)cc2c1OCO2 (centres undefined),Percent Effect,"30.3 µM, […]",30.8%
CCOCCNC(=O)c1cccnc1Sc1cc(OC)ccc1OC,Percent Effect,"30.3 µM, […]",14.43%
CC(NCC1CCN(CCO)CC1)c1ccc(F)c(Cl)c1 (centres undefined),Percent Effect,"30.3 µM, […]",55.27%
CC(NC1CCN(CCS(C)(=O)=O)CC1)c1ccc(Cl)cc1 (centres undefined),Percent Effect,"30 µM, 30.03 µM",14.89%
Cc1ccc(CNC(=O)CNCC2CCN(CCO)CC2)s1,Percent Effect,"30.3 µM, […]",12.94%
CC(NCC1CCN(CCO)CC1)c1ccc(C(F)(F)F)cc1 (centres undefined),Percent Effect,"30.3 µM, […]",77.37%
CC(NCC1CCN(CCO)CC1)c1cccc(Cl)c1 (centres undefined),Percent Effect,"30.3 µM, […]",73.65%
COC1CCN(CCNC(=O)NC(C)c2cccc(Cl)c2)CC1 (centres undefined),Percent Effect,"30.3 µM, […]",6.711%
CC(NCC1CCN(CCO)CC1)c1ccc(Cl)cc1 (centres undefined),Percent Effect,"30.3 µM, […]",77.33%
OCCN1CCN(CC(O)c2ccc(C(F)(F)F)cc2)CC1 (centres undefined),Percent Effect,"30.3 µM, […]",28.06%
CC(NCC1CCN(CCO)CC1)c1ccc(OC(F)(F)F)cc1 (centres undefined),Percent Effect,"30.3 µM, […]",36.61%
CN(CC1CCN(CCO)CC1)CC(O)c1ccc(F)c(F)c1 (centres undefined),Percent Effect,"30.3 µM, […]",32.26%
CC(NCC1CCN(CCO)CC1)c1cccnc1 (centres undefined),Percent Effect,"30.3 µM, […]",10.64%
COc1ccc(CNCC2CCN(CCO)CC2)cc1F,Percent Effect,"30.3 µM, […]",13.13%
O=C(O)C(F)(F)F.O=S(=O)(C1CC1)N1CCOCC2(CCN(c3ccccn3)C2)C1 (centres undefined),Percent Effect,"30 µM, 30.03 µM",-13.08%
CC(C)N(C)Cc1nnn2c1CN(Cc1cccnc1)CCC2.O=C(O)C(F)(F)F.O=C(O)C(F)(F)F.O=C(O)C(F)(F)F,Percent Effect,"30.3 µM, […]",-19.03%
FC(F)(F)c1cc(C2CCNCC2)nc(-c2ccsc2)n1,Percent Effect,"30.3 µM, […]",3.687%
CN(Cc1ccccc1)S(=O)(=O)N1C[C@H](C2CC2)[C@@H](N)C1,Percent Effect,"30.3 µM, […]",11.31%
Cc1noc(CN(C)CC2CCN(CCO)CC2)n1,Percent Effect,"30.3 µM, […]",19.09%
Cc1nc(C)n(CC2CCCN(CCc3ccccc3)C2)n1 (centres undefined),Percent Effect,30 µM,25.36%
Cc1nc(CN(C)C2CCN(CCc3ccc4c(c3)CCO4)C2)no1 (centres undefined),Percent Effect,30 µM,14.02%
Cc1nc(CN(C)C2CCN(CCc3cnn(C)c3)C2)no1 (centres undefined),Percent Effect,30 µM,5.885%
CCc1nc(CN(C)C2CCN(CCc3ccncc3)C2)no1 (centres undefined),Percent Effect,"30.3 µM, […]",23.01%
COc1ccc(CCN2CCCC(Cn3nc(C)nc3C)C2)cc1 (centres undefined),Percent Effect,"30 µM, 30.03 µM",18.76%
O=C(CCOc1ccccc1)NS(=O)(=O)Cc1ccccc1,Percent Effect,"30.3 µM, […]",8.588%
CCO[C@H]1CC[C@H]2[C@H]1OCCN2C(=O)CC1=CCCCC1,Percent Effect,"30.3 µM, […]",2.273%
Cn1cnc(S(=O)(=O)N2CCCC2)c1Cl,Percent Effect,"30 µM, 30.03 µM",14.79%
O=C(NCCc1cccc(F)c1)c1nc2c(s1)CCCN2C(=O)C1CC1,Percent Effect,"30.3 µM, […]",44.4%
CCN(Cc1ccoc1)C(C(N)=O)c1cccc(Br)c1 (centres undefined),Percent Effect,"30.3 µM, […]",23.25%
CN(c1ncc(S(N)(=O)=O)s1)C1CCc2ccccc2C1 (centres undefined),Percent Effect,"30.3 µM, […]",53.12%
CN(c1ncc(S(N)(=O)=O)s1)C1CCc2ccccc21 (centres undefined),Percent Effect,"30.3 µM, […]",21.68%
CN(c1ncc(S(N)(=O)=O)s1)C1CCC1,Percent Effect,"30.3 µM, […]",27.02%
O=C(NC1CCC1)C1=NOC2(CCN(Cc3ccccc3)C2)C1 (centres undefined),Percent Effect,"30.3 µM, […]",18.41%
CCCC(=O)N1CCOC2(COCCN(CC(=O)NC)C2)C1.O=C(O)C(F)(F)F (centres undefined),Percent Effect,"30.3 µM, […]",-9.456%
CNC(=O)CN1CCOCC2(C1)CN(C(=O)CC(C)C)CCO2.O=C(O)C(F)(F)F (centres undefined),Percent Effect,"30.3 µM, […]",52.6%
CNC(=O)CN1CCOCC2(C1)CN(C(=O)C(C)C)CCO2.O=C(O)C(F)(F)F (centres undefined),Percent Effect,"30.3 µM, […]",-36.06%
NCCc1n[nH]c(=O)n1-c1cccc2ccccc12,Percent Effect,"30.3 µM, […]",-1.188%
COc1ccc2nnc(CCCC(=O)NCc3ccccc3OC)n2n1,Percent Effect,"30.3 µM, […]",-10.21%
COc1ccc2nnc(CCCC(=O)NCc3ccccc3)n2n1,Percent Effect,"30.3 µM, […]",-8.358%
COc1ccc2nnc(CCCC(=O)NCc3ccccc3F)n2n1,Percent Effect,"30.3 µM, […]",59.63%
Cn1nccc1CNC(=O)CCn1nc(C(F)(F)F)cc1C1CC1,Percent Effect,"30.3 µM, […]",-48.51%
Cc1cc(=O)[nH]c(-n2nc(-c3cccs3)cc2N)n1,Percent Effect,"30.3 µM, […]",-7.901%
CC(=O)Nc1cc(C2CC2)nn1-c1nc(C)c(C)c(=O)[nH]1,Percent Effect,"30.3 µM, […]",-16.88%
Cc1nc(-n2nc(C3CC3)cc2NC(=O)C(C)C)[nH]c(=O)c1C,Percent Effect,"30.3 µM, […]",15.32%
CCCc1cc(=O)[nH]c(-n2nc(-c3cccs3)cc2N)n1,Percent Effect,"30.3 µM, […]",-5.205%
CCc1c(C)nc(-n2nc(C3CC3)cc2NC(C)=O)[nH]c1=O,Percent Effect,"30.3 µM, […]",18.69%
CC(C)c1cc(=O)[nH]c(C(C)(C)N)n1.Cl,Percent Effect,"30.3 µM, […]",-1.615%
Cc1cc(=O)[nH]c(-n2nc(C3CC3)cc2N)n1,Percent Effect,"30.3 µM, […]",77.1%
CCCc1cc(=O)[nH]c(-c2cccc(CN3CCCCCC3)c2)n1,Percent Effect,"30.3 µM, […]",-12.61%
Cc1cc(=O)[nH]c(-n2nc(-c3ccccc3)cc2N)n1,Percent Effect,"30.3 µM, […]",15.58%
CC(NC(=O)CCc1nc(C(C)(C)C)no1)c1nnc2n1CCC2 (centres undefined),Percent Effect,"30.3 µM, […]",10.79%
CNC(=O)CCS(=O)(=O)Cc1cc(Cl)c2c(c1)OCCO2,Percent Effect,30 µM,6.265%
O=C(CN1CCC(C(=O)c2cc(F)ccc2F)CC1)NC1CC1,Percent Effect,"30.3 µM, […]",20.49%
CNC(=O)C(NC(=O)CCc1cccc(OC2CCCC2)c1)C(C)C (centres undefined),Percent Effect,"30.3 µM, […]",1.65%
Cc1nsc(C(=O)NCCCc2ccccc2)n1,Percent Effect,"30.3 µM, […]",7.564%
